Test results reported in PubChem BioAssay AID588343 (Broad Institute, 2011).
Out of some 1,200 compounds screened, about 650 (54%) were called active. Not shown: some 5% with an inconclusive outcome.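 How the source made its calls: active means signal-lowering curve whose fitted half-maximal concentration is at or below ten times the top valid dose tested; inconclusive means flat curve with 30 to 70% inhibition, or poor fit; inactive means signal increase, flat within 30%, or potency beyond limit.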 So high a share suggests a set chosen from earlier hits. Not all results are given here. Results with a measured potency or affinity are listed apart.

Assay: EBV LMP1 TES2 canonical NF-kB signalling blockers – cell-based, HEK293, luciferase, cherry-pick, dose response (AID 588343)
Conditions: HEK293 LMP1 TES2 NF-kB luciferase reporter, 16 h; series mostly up to 35 µM

outcome, inactive:
Cc1ccnc(N/C=C(/NC(=O)c2ccccc2)C(=O)N/N=C\c2ccc(F)cc2)n1
O=C(Nc1nnc(N2CCCCCC2)s1)c1cc(-c2ccc(Br)cc2)on1
COc1ccc(-c2cc(C(F)(F)F)n3nc(C(=O)N4CCOCC4)nc3n2)cc1
COCCCNC(=O)CN1C(=O)COc2ccc(S(=O)(=O)N3CCOCC3)cc21
CCCSc1nc2cc(S(=O)(=O)N3CCOCC3)ccc2n1CC
CN(C)CCN(Cc1ccc(Cl)cc1)c1ccccn1
COc1ccc(CC(C)NCC(O)c2ccc(O)c(NC=O)c2)cc1 (stereo unspecified)
CCOC(=O)C1=C(C)NC(C)=C(C(=O)OCC)C1c1cn(-c2ccccc2)nc1-c1ccco1
O=C(Nc1cc(S(=O)(=O)N2CCOCC2)ccc1Cl)c1ccncc1
O=C(CSc1nnc(-c2cccc(S(=O)(=O)N3CCOCC3)c2)n1C1CCCCCC1)NCc1ccccc1
N=c1c(-c2nc3ccccc3[nH]2)cc(C(=O)c2cccs2)nn1-c1ccccc1
Cc1cc(NC(=O)c2ccc(C)s2)n(-c2nc3ccccc3[nH]2)n1
CCCC(=O)NCCCc1nc2ccccc2[nH]1
O=c1cc(Cl)nc2ccccn12
COc1ccc2[nH]c3c(=O)n(CCCCC(=O)N4CCC(C(N)=O)CC4)c(=S)[nH]c3c2c1
O=C(Cc1ccc(Cl)cc1)NCC(=O)N1CCCCC1
Cc1ccccc1N(C(=O)c1snc(C(N)=O)c1N)C(C(=O)NC1CCCCC1)c1ccc(O)cc1 (stereo unspecified)
S=C1SCN(Cc2ccccc2)CN1Cc1ccco1
CCOc1cc(/C=C2/C(=N)N3N=C(CC)SC3=NC2=O)ccc1OC(=O)c1ccco1
COc1ccc(CCC(=O)Nc2ccc(C)c([N+](=O)[O-])c2)cc1
CC(=O)Oc1ccc(C(=O)Nc2cccnc2)cc1
O=C(COc1ccc2ccccc2c1)NCCNC(=O)COc1ccc2ccccc2c1
CNC(=O)C1=NCCCc2cc(OC)c(OC)cc21
O=C(NC1CCCCC1)N1CCN(c2ccc([N+](=O)[O-])cc2)CC1
COc1ccc(-n2nc(C(=O)c3cccs3)cc(-c3nc4ccccc4[nH]3)c2=N)cc1
CNC(=S)N1N=C(c2cccs2)CC1c1ccc(F)cc1 (stereo unspecified)
O=C(CN1C(=O)C2C3C=CC(C3)C2C1=O)NCCC1=CCCCC1 (stereo unspecified)
O=C(CN(Cc1cccs1)C(=O)CNS(=O)(=O)c1ccccc1)NCc1ccco1
O=C(COC(=O)c1ccc(S(=O)(=O)NCc2ccco2)cc1)Nc1ccc(Cl)cn1
CCOc1ccc(NC(=O)Cn2cc(C(=O)CC)c3ccccc32)cc1
Cc1ccnc(NC(=O)c2cccc(NC(=O)c3ccc(Cl)c(Cl)c3)c2)c1
CC(=O)Nc1ccc(OCC(O)CNC(C)C)cc1 (stereo unspecified)
Cc1cc(OCC(=O)Nc2cnn(CCCC(=O)O)c2)ccc1Cl
COC(=O)c1cccc(COC(=O)c2ccccc2NC(=O)c2ccco2)c1
COc1ccc(NC(=O)Cn2nnc(C(=O)NCc3ccccc3)c2N)c(OC)c1
COc1cccc(-c2nc(NCc3ccccc3)c3ccccc3n2)c1O
Cn1cccc1CC(=O)NNC(=S)Nc1ccccc1Cl
COc1ccc(NC(=O)C[C@H]2C(=O)N(CCc3ccccc3)C[C@@H]2c2ccc(OC)cc2)cc1
COc1ccc(NC(=O)NCCN2CCc3ccccc3C2)cc1
C=CCN(c1ccc(C(=O)Nc2ccc3c(c2)n(C)c(=O)n3C)cc1)S(C)(=O)=O
O=C(Nc1ccc2c(c1)C(=O)OC2)c1ccc(C(F)(F)F)cc1
COc1ccc(C(CNC(=O)Nc2ccccc2)N2CCN(C)CC2)cc1 (stereo unspecified)
CCNc1nc(CN2CCOCC2)nc2sc3c(c12)CCC3
COc1cccc(C2Nc3ccc4ccccc4c3C3=C2C(=O)CC(C)(C)C3)c1OCC(=O)O (stereo unspecified)
O=C(CN1C(=O)CCOc2ccccc21)Nc1ccc(Cl)c(S(=O)(=O)N2CCOCC2)c1
COc1ccc(C(c2sc3nc(C)nn3c2O)N2CCC(C(N)=O)CC2)cc1OC (stereo unspecified)
CC1=C(CC(=O)O)c2cc(F)ccc2C1=Cc1ccc(S(C)(=O)=O)cc1
COc1ccc(NC(=O)N(CCN2CCCC2)Cc2cc3cc(OC)c(OC)cc3[nH]c2=O)cc1
O=C(Nc1ncc(Br)s1)C(Cc1ccccc1)n1cccc1 (stereo unspecified)
CCOC(=O)c1cc(-c2ccccc2)n(CC(=O)Nc2cccc(OC)c2)c1C
CC(=NNC(=S)N1CCCCCC1)c1cccc2cccnc12
Cc1ccc2oc(C(=O)Nc3ccc(S(=O)(=O)Nc4onc(C)c4C)cc3)c(C)c2c1
COc1ccc(OC)c(S(=O)(=O)NC(C)CCc2ccccc2)c1 (stereo unspecified)
O=C(NCC1CCOCC1)c1ccc(OC2CCN(Cc3ccccn3)CC2)cc1
COCCCNCC1C(Oc2ccc(Cl)cc2)C(=O)N1c1ccccc1C (stereo unspecified)
Cc1sc2ncn(CC(=O)N3CCC(C(N)=O)CC3)c(=O)c2c1S(=O)(=O)N1CCOCC1
CN(C)S(=O)(=O)c1ccc(Cl)c(C(=O)NCCNC(=O)c2cc(S(=O)(=O)N(C)C)ccc2Cl)c1
CCN(Cc1ccncc1)C(=O)CCc1ccccc1
Cc1ccc(CCNC(=O)CCc2nc3ccccc3[nH]2)cc1
NC(=O)CC(NC(=O)c1ccccc1)c1ccc(NC2CCN(Cc3ccccc3)CC2)c([N+](=O)[O-])c1 (stereo unspecified)
COc1cc(N)c(Cl)cc1C(=O)NC1CCN(Cc2ccccc2)CC1
O=C(N/N=C(/CC(=O)c1cccs1)C(F)(F)F)c1ccc(O)cc1
Cn1c(=O)[nH]c(=O)c2c1nc(CN1CCOCC1)n2CCCc1ccccc1
CN1CCN(CCOc2ccc(Cc3ccccc3)cc2)CC1
CCn1c2ccccc2c2cc(NC(=O)c3ccccc3-c3ccccc3C(=O)O)ccc21
CS(=O)(=O)N(CC(=O)Nc1ccc(F)cc1F)C1CCCCC1
